Data reported in PubChem BioAssay AID1159580 (chemical genetic matrix, 2015).
Among all 5,500 compounds or so, about 2,000 (36%) were called active. Inconclusive results (about 18%) are left out. Cut-off read from the data, not from the text of the source: active = normalized growth mostly below about 0.91 (no sharp cut-off); inconclusive = no clear call, values can overlap the other calls; inactive = mostly above about 0.92. The list shows a part of the results.

Test: chemical genetic growth profiling, strain panel (AID 1159580);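 note: tested at 20 µM; growth read once vehicle control cultures reached saturation at 30 °C; 1 = growth at the plate median or of vehicle wells; lower values mean less growth of the strain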
Conditions: S. cerevisiae deletion strains, growth OD
[1] = locus YHR030C, strain SLT2, hits give low values
[2] = locus YJL187C, strain SWE1, hits give low values
[3] = locus YNL153C, strain GIM3, hits give low values
[4] = locus YNL322C, strain KRE1, hits give low values
[5] = locus YPL241C, strain CIN2, hits give low values

Measured: normalized growth

Cc1ncc(CO)c(CO)c1O
inactive: locus YAL021C, strain ccr4, hits give low values 1.02 | locus YAL026C, strain drs2, hits give low values 1.02 | locus YAL030W, strain snc1, hits give low values 1.03 | locus YBL061C, strain skt5, hits give low values 1.02 | locus YBR009C, strain hhf1, hits give low values 1.01 | locus YBR023C, strain chs3, hits give low values 1.03 | locus YBR171W, strain sec66, hits give low values 1.04 | locus YBR231C, strain swc5, hits give low values 1.02 | locus YBR279W, strain paf1, hits give low values 1.01 | locus YCL011C, strain gbp2, hits give low values 1.02 | locus YCL016C, strain dcc1, hits give low values 1.01 | locus YCL069W, strain vba3, hits give low values 1.04 | locus YCR088W, strain abp1, hits give low values 1.01 | locus YDL005C, strain med2, hits give low values 1.03 | locus YDL040C, strain nat1, hits give low values 1.02 | locus YDR001C, strain nth1, hits give low values 1.03 | locus YDR069C, strain doa4, hits give low values 1.03 | locus YDR137W, strain rgp1, hits give low values 1.03 | locus YDR159W, strain sac3, hits give low values 1 | locus YDR195W, strain ref2 1.03 | locus YDR297W, strain sur2, hits give low values 1.03 | locus YDR334W, strain swr1, hits give low values 1.03 | locus YDR335W, strain msn5, hits give low values 1.02 | locus YDR392W, strain spt3, hits give low values 1.01 | locus YEL003W, strain gim4, hits give low values 1.02 | locus YEL037C, strain rad23, hits give low values 1.02 | locus YEL061C, strain CIN8 (second series), hits give low values 1.02 | locus YER015W, strain faa2, hits give low values 1.03 | locus YER016W, strain bim1, hits give low values 1 | locus YER111C, strain swi4, hits give low values 1.02 | locus YER155C, strain BEM2 (second series), hits give low values 1.07 | locus YFR010W, strain ubp6, hits give low values 1.02 | locus YGL167C, strain pmr1, hits give low values 1.03 | locus YGL173C, strain kem1, hits give low values 1.04 | locus YGL227W, strain vid30, hits give low values 1.02 | locus YGL240W, strain doc1, hits give low values 1.01 | locus YGL253W, strain hxk2, hits give low values 1.03 | locus YHR013C, strain ard1, hits give low values 1.03 | locus YHR027C, strain rpn1, hits give low values 1.02 | [1] 0.956 | locus YHR079C, strain IRE1, hits give low values 0.98 | locus YHR142W, strain chs7, hits give low values 1.02 | locus YJL092W, strain hpr5, hits give low values 1.01 | locus YJL095W, strain BCK1 (second series), hits give low values 1.02 | locus YJL095W, strain BCK1, hits give low values 0.973 | locus YJL115W, strain asf1, hits give low values 1.03 | locus YJL129C, strain trk1, hits give low values 1.04 | locus YJL154C, strain vps35, hits give low values 1.03 | locus YJL164C, strain tpk1, hits give low values 1.01 | locus YJL166W, strain qcr8, hits give low values 1.02 | [2] 1.03 | locus YJR066W, strain TOR1, hits give low values 0.911 | locus YKL160W, strain elf1, hits give low values 1.01 | locus YKR026C, strain gcn3, hits give low values 1.02 | locus YKR091W, strain srl3, hits give low values 1.02 | locus YLL001W, strain dnm1, hits give low values 0.999 | locus YLL026W, hits give low values 1.02 | locus YLL041C, strain sdh2, hits give low values 1.02 | locus YLR027C, strain aat2, hits give low values 1.01 | locus YLR113W, strain HOG1, hits give low values 0.962 | locus YLR221C, strain rsa3, hits give low values 1 | locus YLR258W, strain gsy2, hits give low values 1.02 | locus YLR262C, strain YPT6 (second series), hits give low values 1.04 | locus YLR320W, strain mms22, hits give low values 1.04 | locus YLR342W, strain FKS1, hits give low values 1.02 | locus YLR357W, strain rsc2, hits give low values 1 | locus YLR370C, strain arc18, hits give low values 1.03 | locus YLR384C, strain iki3, hits give low values 1.02 | locus YML120C, strain ndi1, hits give low values 1.02 | locus YMR058W, strain fet3, hits give low values 1.02 | locus YMR125W, strain sto1, hits give low values 1.01 | locus YMR129W, hits give low values 1.02 | locus YMR205C, strain PFK2, hits give low values 1.05 | locus YMR231W, strain pep5, hits give low values 1.03 | locus YNL071W, strain lat1, hits give low values 1.02 | locus YNL183C, strain NPR1, hits give low values 0.927 | locus YNL209W, strain ssb2, hits give low values 1.03 | locus YNL248C, strain rpa49, hits give low values 1.03 | locus YNL322C, strain KRE1 (second series), hits give low values 1.04 | locus YNR049C, strain mso1, hits give low values 1.03 | locus YOR001W, strain rrp6, hits give low values 1.03 | locus YOR070C, strain gyp1, hits give low values 1.03 | locus YOR080W, strain dia2, hits give low values 1.04 | locus YOR083W, strain WHI5, hits give low values 0.975 | locus YOR106W, strain vam3, hits give low values 1.03 | locus YOR231W, strain MKK1, hits give low values 0.957 | locus YOR265W, strain rbl2, hits give low values 1.03 | locus YOR270C, strain vph1, hits give low values 1.08 | locus YOR290C, strain snf2, hits give low values 1.02 | locus YPL051W, strain arl3, hits give low values 1.02 | locus YPL078C, strain atp4, hits give low values 1.02 | locus YPL106C, strain sse1, hits give low values 1.04 | locus YPL240C, strain hsp82, hits give low values 1.04 | locus YPL256C, strain CLN2, hits give low values 0.975

CC(=O)C1=C(C)Nc2ccccc2S1
active: locus YLR085C, strain ARP6, hits give low values 0.622 | locus YMR263W, strain SAP30, hits give low values 0.852 | locus YNR030W, strain Alg12, hits give low values 0.804 | [5] 0.849 | locus YPR135W, strain CTF4, hits give low values 0.623
inactive: locus YAL013W, strain DEP1, hits give low values 0.959 | locus YBR229C, strain ROT2, hits give low values 0.949 | locus YDL101C, strain DUN1, hits give low values 0.938 | locus YDR150W, strain NUM1, hits give low values 0.911 | locus YEL061C, strain CIN8, hits give low values 0.943 | locus YGR078C, strain PAC10, hits give low values 0.982 | locus YGR229C, strain SMI1, hits give low values 1.02 | [1] 0.922 | locus YHR087W, strain rtc3, hits give low values 1.01 | [2] 0.954 | locus YJR075W, strain HOC1, hits give low values 0.974 | locus YLR039C, strain RIC1, hits give low values 0.978 | locus YLR058C, strain SHM2 (second series), hits give low values 0.987 | locus YLR262C, strain YPT6, hits give low values 1.03 | locus YML094W, strain GIM5, hits give low values 0.888 | locus YMR219W, strain ESC1, hits give low values 0.971 | [3] 0.963 | locus YNL298W, strain CLA4 (second series), hits give low values 0.857 | [4] 1.02 | locus YPL055C, strain LGE1, hits give low values 0.795

CCCN(CCC)C(=O)Cc1c(-c2ccc(Cl)cc2)nc2c(Cl)cc(Cl)cn12
inactive: locus YAL040C, strain CLN3, hits give low values 1 | locus YDR363W, strain ESC2, hits give low values 1.01 | locus YER002W, strain NOP16, hits give low values 1.05 | locus YMR307W, strain GAS1, hits give low values 1 | locus YNL128W, strain TEP1, hits give low values 1.01 | [3] 1.02 | locus YNL175C, strain NOP13, hits give low values 1.03 | locus YNL197C, strain WHI3, hits give low values 1.03 | locus YNL224C, strain SQS1, hits give low values 1.01 | [4] 0.985 | locus YOR083W, strain WHI5 (second series), hits give low values 1.08 | [5] 0.992
